Bioassay records: PubChem BioAssay, National Center for Advancing Translational Sciences (NCATS)
A selection: hits, their analogues and other compounds. The true share with any hit is near 8.7%.
Vaccinia Venus – inhibitors of vaccinia virus (Venus reporter) | AID 720580 | Potency, µM (doses to about 36.5 µM), for the others: at the highest dose activity change, negative = inhibition, usual class: inhibitors | 330,000 tested, 0.46% active | Vaccinia virus Venus reporter expression, fluorescence; calls by dose curve; tested in A549 cells; further: nearly all actives have a fitted effect of over 30% in size
Pf growth 48h – P. falciparum growth inhibition at 48 hours (one generation) | P. falciparum luciferase growth in erythrocytes, 48 h | Potency, µM (top dose mostly 28.7 µM), inactives show at the highest dose activity change, negative = inhibition, most hits filed as inhibitors | 310,000 tested, 5.9% active | AID 504832
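Erythrocytes infected with P. falciparum carrying an integrated firefly luciferase reporter (2% hematocrit, 0.1% parasitemia final) were exposed to compounds in RPMI 1640 with 0.5% Albumax at 37 C, 5% CO2. Growth inhibition was scored as reduced luminescence.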
Vaccinia mCherry – inhibitors of vaccinia virus infection (mCherry reporter signal) | 310,000 tested, 0.63% active | Potency, µM (titrated, usually from 36.5 µM), inactives show at the highest dose activity change, negative = inhibition, usual class: inhibitors | Vaccinia virus mCherry reporter infection, fluorescence; calls by dose curve; tested in A549 cells; further: nearly all actives have a fitted effect of over 35% in size
AMA1-RON2 inh – inhibitors of Plasmodium falciparum AMA1-RON2 interaction; 360,000 tested, 0.2% active; AID 720542; Potency, µM (series often up to 58.2 µM), inactives show top-dose activity change, negative = inhibition, hits mostly inhibitors; AlphaScreen AMA1-biotinylated RON2 peptide binding;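 further: 0% = vehicle wells and -100% = peptide control; nearly all actives have a fitted effect of over 45% in size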
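AMA1 (3D7) with his tag at 25 nM final met compounds first, then biotinylated RON2 peptide at 25 nM; detection used donor plus acceptor beads, 10 µg/mL apiece, read by AlphaScreen after 30 min at room temperature.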
Pf growth 96h – P. falciparum growth inhibition at 96 hours; 320,000 tested, 6.9% active; Potency, µM (series often up to 28.7 µM), inactives show at the highest dose activity change, negative = inhibition, hits mostly inhibitors; P. falciparum luciferase reporter growth, 96 h
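Compounds incubated with erythrocytes infected by luciferase-expressing P. falciparum (2% hematocrit, 0.05% parasitemia final) for 96 hours, 37 C in 5% CO2. Growth inhibition scored as decreased luciferase luminescence.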
* = called active by the depositor; i = inactive; u = inconclusive; x = no result shown; ! = not active in a repeat; [ ] = dose if it differs, or a comment. Unless noted, the call rests on the fitted dose curve; in most records, active means well fitted curve in the direction sought with a large enough effect; inconclusive means small, poorly fitted or top-dose-only effect, or another doubt; inactive means no such curve, though single readings can be large; an effect the other way counts as inactive or inconclusive. Unless noted, on the % scale 0 is the no-effect control and ±100 the full control effect; potency means the concentration at half of the fitted maximal effect.

SMILES | Vaccinia Venus | Pf growth 48h | Vaccinia mCherry | AMA1-RON2 inh | Pf growth 96h
CC1(C)CC(C(=O)N2CCOc3ccc(CN4CCN(Cc5ccccn5)CC4)cc3C2)CCO1 (stereo not drawn) | -7% | x | -12% | x | x
COC(=O)c1cc(S(=O)(=O)NCc2ccccc2Cl)c[nH]1 | -5% | 32% | i | -9% | 2.6µM*
O=C(NC(C(=O)N/N=C/c1ccccc1)c1n[nH]c(=O)c2ccccc12)c1ccccc1 (stereo not drawn) | -5% | u | x | -3% | 29%
Clc1ccc(C(c2nnnn2C2CCCC2)N2CCN(Cc3ccncc3)CC2)cc1 (stereo not drawn) | -21% | u | i | -11% | x
c1ccc(COc2ccccc2CNC2CCCC2)cc1 | -6% | u | -3% | 4% | 5.2µM*
CCN1CCN(c2ccc(NC(=O)c3ccc4c(c3)[nH]c(=O)n4Cc3ccc(F)cc3)cc2)CC1 | -17% | 7.4µM* | -9% | u | 13µM*
C=CCn1cc(C(=O)NCCOC)c(=O)c2cc(S(=O)(=O)N3CCCCCC3)ccc21 | x | u | x | -3% | u
CN(C)CCN1C(=O)c2cccc3cc([N+](=O)[O-])cc(c23)C1=O | u | x | 1.1µM* | -17% | x
CCCCCCCCNC(C)C(O)c1ccc(SC(C)C)cc1 (stereo not drawn) | u | 1.9µM* | -3% | -4% | 0.93µM*!
COc1ccc(NC(=O)CCCN2C(=O)CCn3nc(-c4cn(C)c5ccccc45)cc32)cc1 | -4% | x | -19% | x | x
CCCNC(=O)CSc1ccc(S(=O)(=O)N2CCCCC2)cn1 | -6% | u | i | -10% | u
COc1cccc(C(=O)N2CCC(C(=O)N3CCN(C)CC3)CC2)c1 | 19% | 32% | 14% | 5% | 19%
C#CC[N+]1(CC#Cc2ccccc2)CCCCC1 | -9% | u | -17% | -10% | 0%
CCC(C)n1c(=N)c(C(=O)NC2CCCCC2)cc2c(=O)n3ccccc3nc21 (stereo not drawn) | -20% | x | -17% | x | x
Cc1ccc(-c2nc3ccccc3[nH]2)cc1NC(=O)c1sc2cc(Cl)ccc2c1Cl | -4% | 3.3µM* | 49% | -1% | u
CC1(C)CC2CC(C)(CN2S(=O)(=O)c2ccc(C(=O)Nc3cc(S(=O)(=O)N4CCOCC4)ccc3Cl)cc2)C1 (stereo not drawn) | -18% | 3.7µM* | i | 15% | 2.6µM*
C=CCOCC(O)Cn1c(N2CCCC2)nc2c1c(=O)[nH]c(=O)n2C (stereo not drawn) | x | 5% | x | 9% | 6.6µM*
COc1cccc(N2CC(NC(=O)c3ccc(S(=O)(=O)N4CCCC4)cc3)CC2=O)c1 (stereo not drawn) | 0%[7.34 µM] | x | -1%[7.34 µM] | x | x
Cc1ccc(NC(=O)CN2C(=O)CCn3nc(-c4cccn4C)cc32)c(Cl)c1 | -8% | x | -8% | x | x
O=C(Nc1cccc(-c2cccc(Cl)c2)c1)C1CCN(CC2CCOC2)CC1 (stereo not drawn) | x | 8.3µM* | x | -1% | 23%
CCOc1c(Cl)cc(C(=O)N(Cc2ccc(N(C)C)cc2)Cc2ccco2)cc1Cl | -14% | x | -7% | x | x
CCC(=O)N1CCc2cc(S(=O)(=O)NC(CC(C)C)C(=O)NCc3ccc(F)cc3)ccc21 (stereo not drawn) | -10% | x | -12% | x | x
Cn1c(SCC(=O)NCC2CCCO2)nnc1-c1ccc(S(=O)(=O)N2CCCC2)cc1 (stereo not drawn) | -6% | -1% | -12% | 2% | u
CCOc1ccc(NC(=O)c2cc3cc4ccc(OC)cc4nc3o2)cc1 | -10% | x | -15% | -8% | 5.2µM*
O=C(O)c1ccccc1NC(=O)c1cc(-c2ccccc2)nc2ccccc12 | -23% | 4% | -18% | -4% | -19%
SMILES | Vaccinia Venus | Pf growth 48h | Vaccinia mCherry | AMA1-RON2 inh | Pf growth 96h
Cn1cccc1Cc1nnc(SCC(=O)Nc2ccccc2F)n1CCc1ccccc1 | 0% | 13µM* | -5% | -1% | -2%
Cc1cc(-c2ccc(C)c(S(=O)(=O)NCCCN3CCN(c4ccccc4F)CC3)c2)on1 | x | u | x | -5% | 4.7µM*
Cc1ccc(CNC(=O)c2cc3c(=O)n4ccccc4nc3n(Cc3ccco3)c2=N)cc1 | -4% | u | -16% | -2% | x
CCN(Cc1ccccc1)C(c1cccc(C#N)c1)c1nnnn1C(C)(C)C (stereo not drawn) | -16% | 10µM* | u | -3% | u
COc1cc2c(cc1NC(=S)NC(=O)c1c(OC)cccc1OC)oc1ccccc12 | x | 4.1µM* | x | 0% | 3.7µM*
CC(C)C12CN3CC(C(C)C)(CN(C1)C3c1ccc(Cl)cc1)C2=O (stereo not drawn) | 5% | x | -4% | x | x
CC(=O)Nc1ccc(Oc2ccc([N+](=O)[O-])cc2Cl)cc1 | -4% | 9% | -8% | 2% | -17%[5.75 µM]
CCOC(=O)c1c(/N=C/c2cc([N+](=O)[O-])ccc2O)sc(C)c1C | -1% | u | -11% | -8% | 9.3µM*
Cc1nn(-c2ccccc2)c(N2CCCC2)c1/C=N/NC(=O)c1cc(-c2cccnc2)nc2ccccc12 | u | 12µM* | u | -1%[11.6 µM] | u
Cn1cc(C(=O)c2ccc(Cl)cc2Cl)cc1C(=O)N/N=C(\N)COc1ccc(Cl)cc1 | -25% | 0% | u | 38% | 9.3µM*
